Screening results: PubChem, National Center for Advancing Translational Sciences (NCATS)
DT40 TDP1 CPT: DT40-hTDP1 cell growth loss with CPT | chicken DT40 Tdp1-/-;hTDP1 cells + 20 nM CPT, ATP luminescence, 48 h | Potency, µM (top dose mostly 46.2 µM), inactives show top-dose activity change, negative = growth inhibition, hits mostly inhibitors | 420,000 compounds, 12% hits | AID 686979; further: potency means the concentration at half of the fitted maximal effect; on the % scale 0 is the no-effect control and ±100 the full control effect; nearly all actives have a fitted effect of over 55% in size
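Chicken DT40 Tdp1-/- cells complemented with human TDP1, 400 cells/well, exposed to compounds plus 20 nM camptothecin for at least 48 h at 37 C; viability read as ATP content by CellTiter-Glo luminescence.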
Chronic BCR inh: chronic active BCR signaling inhibition | ABC-DLBCL IkBa-CBG/CBR reporter, luminescence ratio, 4 h | Potency, µM (doses to about 46.1 µM), without a hit: top-dose activity change, negative = inhibition, hits mostly inhibitors | 340,000 compounds, 0.05% hits | AID 493014; active means well fitted inhibition curve with a large enough effect in the signal ratio, with a control signal flat, not every such curve was filed as active; inconclusive means small, poorly fitted or top-dose-only effect, or effect the other way, or a change in a side signal; the % refers to the signal ratio;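 further: potency means the concentration at half of the fitted maximal effect; plate controls were basal doxycycline-induced cells for no effect and cells given 10 µM MG132 for full effect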
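TMD8 human ABC-DLBCL cells with doxycycline-inducible IκBα–green luciferase fusion and unfused red luciferase, in 0.5% FBS medium; compounds up to 46 uM, 4 h at 37C. Green/red luminescence ratio, filter-overlap corrected, fitted to concentration-response curves.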
IL-1B inflam inh: inhibitors of inflammasome signaling (IL-1 beta secretion); activity change, % at 57.5 µM; 360,000 compounds, 4.7% hits; THP-1 LPS/ATP IL-1B secretion, AlphaLISA, 16 h; hits give low values; in the data active means activity change below about -50%; inconclusive means mostly about -30% to -49%; further: on the % scale 0 is the no-effect control and ±100 the full control effect
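THP-1 cells pretreated 1 hr with compounds (up to 57.5 uM final), then stimulated with LPS (250 ng/mL final) plus ATP (1.25 mM final); secreted IL-1B measured by AlphaLISA after 16 hr, decreased signal indicating inhibition.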
SW480 rereplic: inducers of DNA re-replication in SW480 colon cancer cells; Potency, µM (doses to about 46.1 µM), for the others: at the top dose re-replication activation, most hits filed as activators; SW480 DNA re-replication, Hoechst DNA content imaging, 48 h; 340,000 compounds, 1.8% hits; AID 624297; further: potency means the concentration at half of the fitted maximal effect; % of control where 0% means no effect; nearly all actives have a fitted effect of over 55% in size
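Per well, 250 cells were exposed to pinned compound for 48 hr. Nuclear DNA was visualised with Hoechst (40 min, 37 C) and total object intensity recorded by fluorescence scanning.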
MCF10A rereplic: DNA re-replication induction in MCF 10a cells | MCF 10A DNA re-replication, Hoechst nuclear intensity, 48 h | Potency, µM (top dose mostly 46.1 µM), without a hit: at the top dose activity, positive = re-replication, hits mostly activators | 350,000 compounds, 2.9% hits | AID 624296; further: potency means the concentration at half of the fitted maximal effect; % of control where 0% means no effect; nearly all actives have a fitted effect of over 50% in size
DT40 TDP1 no CPT: qHTS for Inhibitors of human tyrosyl-DNA phosphodiesterase 1 (TDP1): qHTS in cells in absence of CPT; Potency, µM (top dose mostly 46.2 µM), for inactives: at the highest dose activity change, negative = growth inhibition, most hits filed as inhibitors; 420,000 compounds, 15% hits; DT40 Tdp1-/- hTDP1 cells, no CPT, ATP luminescence, 48 h; further: potency means the concentration at half of the fitted maximal effect; on the % scale 0 is the no-effect control and ±100 the full control effect; nearly all actives have a fitted effect of over 55% in size
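Chicken DT40 Tdp1-/- cells stably complemented with human TDP1 were seeded at 400 cells/well with DMSO in place of 20 nM camptothecin. After compound pinning, cells grew at least 48 hr at 37 °C; viability read by CellTiter-Glo luminescence.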
* = called active by the depositor; ? = inconclusive; . = no result given; [ ] = another dose, or the depositor's remark. Most compounds without a hit are left out; they make up all but 19% or so of the library. Unless noted, the call rests on the fitted dose curve; in most records, active means well fitted curve in the direction sought with a large enough effect; inconclusive means small, poorly fitted or top-dose-only effect, or another doubt; inactive means no such curve, though single readings can be large; an effect the other way counts as inactive or inconclusive.

SMILES	DT40 TDP1 CPT	Chronic BCR inh	IL-1B inflam inh	SW480 rereplic	MCF10A rereplic	DT40 TDP1 no CPT
Cc1cc(C)c(S(=O)(=O)NC2CCN(Cc3ccccc3)CC2)c(C)c1	?	?	-1	18%	?	?
COc1nn(CC(=O)N2N=C(C)CC2(O)C(F)(F)F)cc1[N+](=O)[O-] (configuration not stated)	-20%	?	9	-3%	1%	-4%
S=c1[nH]nc(C2CCCCC2)n1/N=C/c1ccc(Cl)cc1	?	?	-10	?	?	?
Cc1c(C(=O)Nc2ccc(F)c(F)c2)oc2ccc(S(=O)(=O)N(C)C3CCCCC3)cc12	18µM*	23%	.	.	.	15µM*
Oc1ccc(Nc2nc(Cl)nc(NCc3ccco3)n2)cc1	-5%	?	-109*	?	?	?
CC(OC(=O)/C=C/c1ccccc1)C(=O)Nc1cccc(C#N)c1 (configuration not stated)	16µM*	?	32	?	?	16µM*
Cc1cc(NC(=O)c2cc(-c3ccc(C)c(C)c3)nc3ccccc23)no1	12µM*	8%	15	-6%	8%	10µM*
COC(=O)C(C#N)c1nc2ccccc2nc1N1CCN(Cc2ccc3c(c2)OCO3)CC1 (configuration not stated)	.	4%	.	.	.	.
O=C(N/N=C/c1cc([N+](=O)[O-])ccc1Cl)c1cc(-c2ccccc2)nc2ccccc12	?	0%	34	-2%	2%	?
COc1ccc(Cl)cc1NS(=O)(=O)c1ccc2c(c1)NC(=O)CCS2	?	?	7	-38%	1%	4.6µM*
O=C(Nc1ccccc1OCc1cc(=O)n2ccccc2n1)Nc1ccccc1C(F)(F)F	5%	.	.	.	.	-9%
O=C(c1cc(C2CC2)nn1-c1ccccc1)N1CCN(S(=O)(=O)c2c(F)cccc2F)CC1	?	-1%	0	6%	13%	-15%
COc1ccc(Cl)cc1CC1(C)C(=O)Nc2c(Cl)cccc21 (configuration not stated)	?	.	51	.	.	23µM*
COc1ccc(CN2CCCC(N3CCN(c4ccc(OC)cc4)CC3)C2)cc1 (configuration not stated)	-1%	-2%	2	3%	1%	-17%
Cc1nn(-c2ccccc2)c2c1CC(=O)Nc1ccccc1-2	0.65µM*	.	27	1.5µM*	1.3µM*	0.82µM*
CN(CC(=O)Nc1ccc(Cl)cc1F)C1=NS(=O)(=O)c2ccccc21	9%	-11%	23	6%	3%	-19%
COc1cc(CN2C[C@@H](CO)O[C@@H](n3cnc4c(NCC(C)C)ncnc43)C2)cc(OC)c1OC	-1%	.	13	.	.	2%
O=C(Nc1ccc(S(=O)(=O)N2CCCC2)cc1)c1cnccn1	-20%	-13%	8	-17%	-2%	?
N=c1n(CCN2CCCCC2)c2ccccc2n1CC(=O)c1cccc([N+](=O)[O-])c1	?	?	67	-3%	1%	18µM*
CCOC(=O)N1CCN(C(=O)c2ccc(CSc3ccc(Cl)cc3)cc2)CC1	?	0%	-80*	0%	0%	7.3µM*
CC(=O)NC(c1ccc(F)c(F)c1)c1nc(-c2ccccc2)cs1 (configuration not stated)	?	.	-5	.	.	?
CCOC(=O)C1CCCN(C(=O)c2cccc(N3C(=O)c4ccccc4C3=O)c2)C1 (configuration not stated)	-1%	-1%	-6	-9%	2%	-24%
CC(=O)n1cc([C@H]2C=C(C(=O)N3CCN(Cc4ccccc4)CC3)O[C@@H](OCCCCO)C2)c2ccccc21	?	-3%	-9	18%[9.22 µM]	-1%	?
Cc1cccc(NC(=S)NC(=O)/C=C/c2ccco2)c1	3.3µM*	?	4	2.1µM*	?	?
Cc1nc(Nc2ccccc2)c2oc3ccc(Cl)cc3c2n1	?	?	-4	11%	?	23µM*
SMILES	DT40 TDP1 CPT	Chronic BCR inh	IL-1B inflam inh	SW480 rereplic	MCF10A rereplic	DT40 TDP1 no CPT
Cc1cc(-n2c(SCC(=O)NCc3ccccc3)nc3ccsc3c2=O)ccc1Cl	16µM*	0%	.	.	.	?
Cc1cc(NC(=O)c2ccc(Br)o2)ccc1NC(=O)c1ccco1	15µM*	-2%	.	-3%	-3%	16µM*
CC1=C(C(=O)Nc2ccccc2)C(c2coc3ccccc3c2=O)C2=C(CCCC2=O)N1 (configuration not stated)	-17%	-17%	16	1%	5%	-19%
CC(C)=NNc1nc(-c2ccc([N+](=O)[O-])cc2)cs1	?	?	?	-4%	10%	21µM*
COC(=O)CSc1nnc(COc2cccc3ccccc23)o1	-5%	-1%	46	12%	-15%	-13%
Cc1sc2nc(C3CC3)nc(N3CCN(S(=O)(=O)c4ccc(F)cc4)CC3)c2c1C	?	0%	-22	?	?	11µM*
Cn1cnc(C(=O)N2CCc3ccccc3C2)c1C(=O)N1CCc2ccccc2C1	?	2%	27	-9%	1%	?
CCOc1ccc(CCNC(=O)CCc2c(C)nc3ncnn3c2C)cc1OCC	-23%	0%	23	-2%	7%	2%
Cc1csc2sc(-c3ccnc(SCC(=O)NCc4ccccc4)n3)c(C)c12	0.73µM*	?	75	18µM*	?	0.73µM*
CCCn1cc(S(=O)(=O)c2ccc(C)c(C)c2)c(=O)c2cc(F)c(N3CCC(C)CC3)cc21	5%	.	.	.	.	-23%
Cc1ccc(NC(=O)Nc2nnc(N3CCCCC3)s2)c(C)c1	6%	.	.	.	.	-18%
CCOC(=O)c1sc(Nc2nc3cc4c(cc3s2)OCO4)cc1C	-1%	4%	-2	-7%	?	-15%
C[C@]12CC[C@H](O)CC1=CCC1C2CC[C@@]2(C)C1CC[C@@H]2NC(=O)[C@@H](N)Cc1cnc[nH]1 (some centres not stated)	-21%	.	-7	-1%	128%	?
COc1cccc(C2C(C(=O)c3cc4ccccc4o3)=C(O)C(=O)N2c2cc(C)on2)c1OC (configuration not stated)	?	12%	20	-5%	17%	?
C=CCN1C(=O)/C(=C/C=C2/N(CC)c3ccc(S(=O)(=O)N(C)C)cc3N2CC)SC1=S	?	2%	13	-94%	?	?
NC(=O)c1ncn([C@@H]2O[C@H](CNC(=O)[C@H](N)CSCc3ccccc3)[C@@H](O)[C@H]2O)n1	18%	.	51	4%	-4%	12%
CNC(=S)NNC(=O)c1c(C)nc2cc(C)ccn12	1%	-4%	11	-5%	-4%	-14%
